RORgamma inh: inhibitors of mouse ROR gamma transcriptional activity; P51450; Drosophila S2 Gal4-RORgamma UAS-luciferase reporter, 20 h; Potency, µM (series often up to 53.6 µM), inactives show at the highest dose activity change, negative = inhibition, most hits filed as inhibitors; 5.4% of 310,000 active; AID 2551; further: potency means the concentration at half of the fitted maximal effect; on the % scale 0 is the no-effect control and ±100 the full control effect; nearly all actives have a fitted effect of over 60% in size
Target sequence (P51450 whole entry, looked up, the tested form may be a part): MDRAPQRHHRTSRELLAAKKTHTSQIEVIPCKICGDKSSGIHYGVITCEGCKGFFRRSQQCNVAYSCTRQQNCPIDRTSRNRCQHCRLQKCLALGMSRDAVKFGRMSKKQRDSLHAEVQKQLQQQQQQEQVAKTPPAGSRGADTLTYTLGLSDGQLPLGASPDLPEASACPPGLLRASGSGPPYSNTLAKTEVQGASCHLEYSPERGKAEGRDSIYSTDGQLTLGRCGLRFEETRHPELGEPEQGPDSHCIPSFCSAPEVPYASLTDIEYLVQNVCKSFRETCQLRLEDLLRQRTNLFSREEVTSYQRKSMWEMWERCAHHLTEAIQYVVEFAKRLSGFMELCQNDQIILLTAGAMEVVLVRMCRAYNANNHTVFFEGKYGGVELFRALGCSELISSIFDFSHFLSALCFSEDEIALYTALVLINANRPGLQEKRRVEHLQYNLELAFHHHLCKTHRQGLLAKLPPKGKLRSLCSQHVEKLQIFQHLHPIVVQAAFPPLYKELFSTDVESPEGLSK
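Luminescence from a UAS-regulated Photinus luciferase reporter in stably transfected Drosophila Schneider cells is measured; decreased signal marks ROR gamma inhibition. Fusion expression is induced by 700 uM copper sulfate for 20 hr.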
BCR signal inh: inhibitors of chronic active B-cell receptor signaling | ABC-DLBCL IkBa-CBG/CBR reporter, luminescence ratio, 4 h | Potency, µM (titrated, usually from 46.1 µM), for the others: at the top dose activity change, negative = inhibition, usual class: inhibitors | 0.05% of 340,000 active | AID 493014; active means well fitted inhibition curve with a large enough effect in the signal ratio, with a control signal flat, not every such curve was filed as active; inconclusive means small, poorly fitted or top-dose-only effect, or effect the other way, or a change in a side signal; the % refers to the signal ratio;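 further: potency means the concentration at half of the fitted maximal effect; plate controls were basal doxycycline-induced cells for no effect and cells given 10 µM MG132 for full effect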
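Compounds up to 46 uM were incubated four hours with TMD8 cells whose green CBG68 luciferase is fused to IkappaBalpha; red CBR luminescence normalised the signal, and concentration-effect curves were fitted to fusion, red and ratio data.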
VP16 counter: counter-screen for ROR gamma inhibitors: Gal4-VP16 reporter; Drosophila S2 Gal4-VP16 UAS-luciferase, luminescence, 20 h; Potency, µM (top dose mostly 53.6 µM), for inactives: at the top dose activity, negative = inhibition, most hits filed as inhibitors; 3.5% of 310,000 active; AID 2546;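 further: Gal4-VP16 expression switched on by copper sulfate through the metallothionein promoter; potency means the concentration at half of the fitted maximal effect; on the % scale 0 is the no-effect control and ±100 the full control effect; nearly all actives have a fitted effect of over 50% in size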
SW480 rerep: induces DNA re-replication in SW480 colon adenocarcinoma cells | SW480 DNA re-replication, Hoechst DNA content imaging, 48 h | Potency, µM (highest dose often 46.1 µM), for the others: at the top dose re-replication activation, most hits filed as activators | 1.8% of 340,000 active | AID 624297; further: potency means the concentration at half of the fitted maximal effect; % of control where 0% means no effect; nearly all actives have a fitted effect of over 55% in size
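Compounds, transferred as 23 nL by pin tool, were incubated with cells for 48 hr; DNA content per nucleus was then quantified by Hoechst staining and fluorescence plate imaging.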
Giardia kill: Giardia lamblia killing; Giardia lamblia trophozoite viability; activity change, % at 7.66 µM, hits read low; 0.15% of 340,000 active; in the data active means activity change below about -80%; inconclusive means between about -30% and that limit;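 further: parasites exposed to compound for two days anaerobically before the ATP read; on the % scale 0 is the no-effect control and ±100 the full control effect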
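Luminescent ATP signal served as the viability read-out, measured 15-30 min after adding ATP detection reagent to trophozoites that had been incubated with compounds for 48 hrs at 37 deg C anaerobically at 100 cells/well.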
MCF10A rereplic: induces DNA re-replication in MCF 10a normal breast cells | MCF 10A DNA re-replication, Hoechst nuclear intensity, 48 h | Potency, µM (top dose mostly 46.1 µM), for the others: at the highest dose activity, positive = re-replication, most hits filed as activators | 2.9% of 350,000 active; further: potency means the concentration at half of the fitted maximal effect; % of control where 0% means no effect; nearly all actives have a fitted effect of over 50% in size
* hit, by the source's call; ? = inconclusive; / = not tested or not shown; [ ] = dose if it differs, or a comment. Hits are enriched below; roughly 8.3% of the tested compounds scored in any of these assays. Unless noted, the call rests on the fitted dose curve; in most records, active means well fitted curve in the direction sought with a large enough effect; inconclusive means small, poorly fitted or top-dose-only effect, or another doubt; inactive means no such curve, though single readings can be large; an effect the other way counts as inactive or inconclusive.

SMILES | RORgamma inh | BCR signal inh | VP16 counter | SW480 rerep | Giardia kill | MCF10A rereplic
COc1ccc([C@H]2CC(=O)C=C(c3ccccc3-c3ccccc3)C2)cc1 | / | 6% | / | ? | -16 | 16µM*
O=C(Cn1cnc2c(oc3nc4c(cc32)CCCC4)c1=O)Nc1cccc(Cl)c1 | -23% | 0% | -12% | ? | 14 | 18µM*
Cc1cc(NC(=O)NCC(F)(F)F)no1 | 21% | -5% | -1% | -5% | 5 | -8%
Cc1ccc(NC(=O)c2ccc(CNc3c(N4CCC(C)CC4)c(=O)c3=O)cc2)cc1 | 32% | -6% | -7% | 7% | -4 | ?
O=c1[nH]c(SCc2ccc(Cl)cc2)nc2[nH]ncc12 | 36% | -7% | 2% | -7% | -7 | 16%
NC(=O)C1CCCN(C(=O)c2ccc(Cl)c(S(=O)(=O)N3CCc4ccccc43)c2)C1 (centres undefined) | / | 0% | / | ? | -10 | -1%
CCN(CC)CCOC(=O)[C@@H](c1ccccc1)C1CCCCC1 | 1%[16.9 µM] | / | -8%[17 µM] | / | / | /
O=C(NNc1nc2ccccc2nc1C(F)(F)F)c1ccccc1 | 7.9µM* | -8% | 16µM* | 4% | -2 | 1%
CN(CC(=O)Nc1ccc(N2CCOCC2)cc1)C(=O)c1ccc(O)c(Cl)c1 | -5% | 1% | 1% | -9% | -13 | 4%
CC(=O)Nc1ccc2ccc3cccc4ccc1c2c34 | ? | -5% | -1% | 21µM* | 4 | 6.5µM*
CCc1ccc(/C=N/NC(=O)c2c[nH]c3ccccc23)s1 | 11µM* | ? | -27% | 2% | 16 | 3%
C=CCNc1oc(-c2ccc(OCC)cc2)nc1C#N | ? | -25% | ? | -11% | -14 | -2%
C=CCN1C(=O)/C(=C/C(=O)OC)S/C1=N\NC(=O)c1ccccc1 | 7.9µM* | 17% | 18µM* | ? | 1 | ?
Cc1cc(C(=O)NC2CCCc3c2cnn3-c2cccc(C)c2C)n(C)n1 (centres undefined) | ? | 1% | 2.2µM* | 3% | 0 | -21%
O=C(COc1ccc(C(=O)c2ccc(F)cc2)cc1)Nc1cccc(S(=O)(=O)N2CCOCC2)c1 | / | ? | / | -2% | -22 | 10%
COCCNC(=O)/C(C#N)=C/c1c(N2CC(C)OC(C)C2)nc2ccccn2c1=O (centres undefined) | -8% | 5% | 3% | ? | -9 | 2%
Clc1ccc(-n2cccc2CN2CCc3c([nH]c4ccccc34)C2c2ccccn2)nc1 (centres undefined) | 13µM* | ? | -6% | ? | 41 | ?
O=[N+]([O-])c1ccc2c3n([n+]([O-])c2c1)CCN=C3c1ccc(Cl)cc1 | / | -10% | / | 2% | ? | ?
CCOC(=O)N1CCN(C(=O)c2cccc(-n3c(=S)[nH]c4cc(Cl)ccc4c3=O)c2)CC1 | 11µM* | 7% | -9% | -9% | 4 | -10%
O=C(NCC(c1cccs1)N1CCOCC1)c1ccc(Cl)cc1 (centres undefined) | / | 5% | / | ? | 6 | ?
O=C(NCc1cc([N+](=O)[O-])ccc1O)c1cc(-c2ccncc2)nc2ccccc12 | 14µM* | ? | 8.9µM* | -16% | -1 | ?
CCC(=O)Nc1ccc(NC(=S)NC(=O)/C=C/c2ccco2)cc1 | -15% | -11% | 7% | 18% | -27 | 12%
Cc1ccc(COC(=O)CCCN=C2NS(=O)(=O)c3ccccc32)cc1 | / | -4% | / | -15% | -17 | 2%
Cc1ccc(C2NC(=O)c3ccccc3N2)s1 (centres undefined) | ? | 4% | 11% | 21µM* | -26 | ?
CCOc1ccccc1C=NN1CCCCCC1 | / | / | / | 1% | 7 | 8%
SMILES | RORgamma inh | BCR signal inh | VP16 counter | SW480 rerep | Giardia kill | MCF10A rereplic
CCCN1C(=O)S/C(=C\c2ccc(N3CCOCC3)o2)C1=O | 5.6µM* | -17% | 4.5µM* | 3.7µM* | 7 | 16µM*
CN1C(=O)/C(=C/c2cn(CC(=O)N3CCCCC3)c3ccccc23)c2ccccc21 | 7% | ? | 1% | / | / | /
Cc1nc(SCC(=O)NCC2CCCO2)nc(C)c1C (centres undefined) | / | ? | / | ? | 1 | -6%
COc1ccc(CC(=O)N2CCN(c3ccccn3)CC2)cc1OC | 11% | 0% | 2% | 13% | -14 | -3%
CCC(=O)Nc1ccc(NC(=S)NC(=O)Cc2ccccc2)cc1 | -2% | -2% | -8% | 1% | 7 | ?
COc1ccccc1CNC(=O)c1ccc2nc3[nH]c4ccccc4c3nc2c1 | 26% | ? | ? | ? | -15 | 18µM*
Cc1cc(-c2ccccc2)n2nc(-c3ccc(Cl)cc3)cc2n1 | / | -1% | / | / | / | /
Cc1cc(C)n(CCN(C)Cc2nc(Cc3ccccc3F)no2)n1 | 11µM* | ? | ? | -18% | 7 | -2%
Cc1c(S(=O)(=O)Nc2ccc3c(c2)OCCO3)c(=O)n(C)c(=O)n1C | -37% | -14% | -12% | -5% | -5 | -3%
O=C(N/N=C\c1ccc(Cl)s1)c1cccs1 | 5.6µM* | ? | 5.6µM* | -4% | 13 | -3%
Cc1ccc(C(=O)NC(=O)OCCn2c(C)cnc2[N+](=O)[O-])cc1 | 9% | 3% | 1% | -6% | -88* | 26%
Cc1noc(C)c1COc1cccc(C(=O)OCC(=O)N2CC(=O)Nc3ccccc32)c1 | -43% | ? | 3% | 9.2µM* | -15 | 1.8µM*
Cc1ccc(NC(=O)NNC(=O)c2cc3ccccc3cc2O)c(C)c1 | -20% | ? | 2% | -8% | -19 | -12%
Cc1cccc(NC(=S)NNC(=O)Cc2ccccc2)c1 | 11µM* | ? | ? | -106% | -11 | -1%
CCOC(=O)c1c(C)[nH]c(C)c1C(=O)COC(=O)CSc1ccc(C)cc1 | / | -18% | / | ? | 6 | 19%
Cc1cccc(NNC(=O)C(=O)NNc2cccc(C)c2)c1 | 11% | ? | 7% | -7% | 4 | 6.5µM*
Fc1ccccc1/C=N/n1c(COc2ccccc2)n[nH]c1=S | 6.3µM* | -11% | ? | 0% | 18 | -8%
O=c1[nH]c(CCl)nc2cc(-c3ccc(F)cc3)sc12 | 13µM* | ? | ? | ? | ? | ?

Screening data deposited in PubChem by National Center for Advancing Translational Sciences (NCATS).
